Our source for the outcome and AC50 values is PubChem BioAssay (EPA / NIEHS).

Assay [1] in a line: APR_HepG2_NuclearSize_72hr: Apredica 72-hour HepG2 Assay for Nuclear Size (AID 2282925). As to conditions: high-content imaging, actives raise or lower the signal. The method in brief:
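HepG2; cpd 0.39–200 uM, 10 conc, duplicate; 72 h; DMSO 0.5% v/v; fix 3.7% formaldehyde 30 min RT; Triton permeabilization; Hoechst 2 ug/mL; HCS imaging 20x; nuclear diameter; gain/loss fit vs DMSO.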

Assay [2] is described as follows: ATG_CRE_CIS: Attagene CIS-FACTORIAL HepG2 Assay for human cAMP Responsive Element (CRE) binding protein 3 (AID 2282926). The conditions noted are these: HepG2 CRE cis-reporter, Attagene multiplexed mRNA; actives raise or lower the signal. A digest of the protocol: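 We dosed HepG2 cells bearing multiple cis-promoter reporter units for 24 h and measured reporter mRNA by RT-PCR with capillary electrophoresis detection. Bidirectional concentration-response fitting used DMSO as negative control.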

The target in assay [3] is CCAAT/enhancer-binding protein beta (Homo sapiens) (UniProt P17676). Put plainly: ATG_C_EBP_CIS: Attagene CIS-FACTORIAL HepG2 Assay for human CCAAT/Enhancer Binding Protein (C/EBP) beta (AID 2282927). As to conditions: HepG2 Attagene cis-factorial transcription factor reporter; actives raise or lower the signal. A digest of the protocol: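 Changes in reporter mRNA, rather than exogenous chimeric receptor activity, reflect native C/EBP signalling in transfected HepG2 cells dosed for 24 h; transcripts are detected by RT-PCR and capillary electrophoresis.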

Assay [4] is described as follows: ATG_CMV_CIS: Attagene CIS-FACTORIAL HepG2 Assay for human CMV (Internal Marker) (AID 2282928).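 Note: endpoint acts as a background internal control marker rather than a target.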 The conditions noted are these: HepG2 CMV promoter reporter, transcription factor profiling; actives raise or lower the signal. A digest of the protocol:
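CMV internal-marker background readout in transiently transfected HepG2 cells bearing cis-regulated reporter units. Reporter mRNA is measured 24 h after dosing by RT-PCR and capillary electrophoresis, with bidirectional fitting against DMSO.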

Assay [5] in a line: ATG_DR4_LXR_CIS: Attagene CIS-FACTORIAL HepG2 Assay for human Liver X Receptor (LXR), DR4 submotif (AID 2282929). The conditions noted are these: HepG2 Attagene DR4 cis-reporter, mRNA transcription; actives raise or lower the signal. The method in brief: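 Transiently transfected HepG2 liver cells; cis-regulated reporters; 24 h dosing. RT-PCR plus CE read-out of reporter mRNA. DMSO baseline, bidirectional curve fitting.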

The target in assay [6] is Aryl hydrocarbon receptor (Homo sapiens) (UniProt P35869). Put plainly: ATG_Ahr_CIS: Attagene CIS-FACTORIAL HepG2 Assay for human Aryl Hydrocarbon Receptor (Ahr) (AID 2282930). As to conditions: HepG2 AhR cis-factorial reporter transcription; actives raise or lower the signal. A digest of the protocol: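 HepG2, transient MRTU (cis) transfection, 24 h exposure. RNA → cDNA → PCR → 6-FAM primer extension → HpaI 2 h 37 C → CE. Fit: bidirectional, DMSO baseline.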

Assay [7] can be described thus: ATG_AP_1_CIS: Attagene CIS-FACTORIAL HepG2 Assay for human Activator Protein 1 (AP-1) (AID 2282931). As to conditions: HepG2 Attagene cis-factorial AP-1 reporter mRNA; actives raise or lower the signal. A digest of the protocol: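 We transfected HepG2 cells transiently with a set of cis-regulated reporter transcription units, dosed them for 24 h, and quantified reporter mRNA via RT-PCR and capillary electrophoresis, scoring gain or loss of signal relative to DMSO.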

Assay [8] in a line: ATG_BRE_CIS: Attagene CIS-FACTORIAL HepG2 Assay for human Bone Morphogenetic Protein (BMP) Response Element (BRE) (AID 2282933). The conditions noted are these: HepG2 BMP response element reporter, Attagene transcription factor profiling; actives raise or lower the signal. A digest of the protocol: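 Endogenous transcription factor activity at a BMP response element was monitored in transfected HepG2 cells 24 h after dosing. Fluorescent RT-PCR products were resolved by capillary electrophoresis, and activity was fitted in both directions versus DMSO.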

Assay [9] deals with Retinoic acid receptor alpha (Homo sapiens) (UniProt P10276). As to the kind of experiment: ATG_DR5_RAR_CIS: Attagene CIS-FACTORIAL HepG2 Assay for human Retinoic Acid Receptor Alpha (RARE), DR5 submotif (AID 2282934). As to conditions: HepG2 Attagene cis-factorial RARE DR5 reporter, mRNA; actives raise or lower the signal. The method in brief: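 HepG2, transient cis-reporter transfection, 24 h exposure. mRNA readout: RT-PCR, FAM label, HpaI cut, capillary electrophoresis. DMSO baseline, gain/loss fitting.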

In assay [10] the target is Transcription factor E2F1 (Homo sapiens) (UniProt Q01094). Put plainly: ATG_E2F_CIS: Attagene CIS-FACTORIAL HepG2 Assay for human E2F Transcription Factor 1 (AID 2282935). As to conditions: HepG2 Attagene cis-reporter, E2F reporter RNA transcripts; actives raise or lower the signal. A digest of the protocol:
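Cis-element reporter mRNA induction in transiently transfected HepG2, 24 h exposure. Activity fitted in both directions relative to DMSO negative control.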

Assay [11] can be described thus: ATG_E_Box_CIS: Attagene CIS-FACTORIAL HepG2 Assay for human Enhancer Box (E-box) (AID 2282936). As to conditions: HepG2 E-box cis-reporter transcription, actives raise or lower the signal. The method in brief:
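Cells: HepG2 (human liver), transient MRTU transfection. Exposure 24 h. RNA → oligo(dT) RT → PCR → 6-FAM label → HpaI → CE. Activity fitted both directions relative to DMSO.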

Assay [12] can be described thus: ATG_M_61_CIS: Attagene CIS-FACTORIAL HepG2 Assay for M61 Transcription Factor (Internal Marker) (AID 2282937). The conditions noted are these: HepG2 Attagene CIS-FACTORIAL M61 internal marker reporter; actives raise or lower the signal. A digest of the protocol:
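Multiplexed reporter mRNA assay, HepG2 human hepatoma cells, 24 h treatment. Signal: FAM-labelled, HpaI-digested RT-PCR fragments by CE. Fit: bidirectional, baseline DMSO.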

The nature of assay [13]: ATG_EGR_CIS: Attagene CIS-FACTORIAL HepG2 Assay for human Early Growth Response 1 (EGR1) (AID 2282938). As to conditions: HepG2 Attagene CIS-FACTORIAL EGR reporter mRNA; actives raise or lower the signal. A digest of the protocol: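 Multiplexed cis-reporter system in human hepatoma HepG2 cells, transiently transfected. Cells are dosed for 24 h; reporter transcripts are amplified, fluorescently tagged and sized by capillary electrophoresis, with DMSO as negative control.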

Assay [14] in a line: ATG_ERE_CIS: Attagene CIS-FACTORIAL HepG2 Assay for Estrogen Response Element (ERE) (AID 2282940). As to conditions: HepG2 ERE cis-reporter, Attagene RNA transcript; actives raise or lower the signal. A digest of the protocol: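 Cells used were human hepatoma HepG2, transfected with multiple reporter transcription units under cis-regulatory promoters. Reporter mRNA, read 24 h post-dosing via fluorescent RT-PCR products on capillary electrophoresis, was fitted bidirectionally relative to DMSO.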

Assay [15] deals with Hepatocyte nuclear factor 3-beta (Homo sapiens) (UniProt Q9Y261). As to the kind of experiment: ATG_FoxA2_CIS: Attagene CIS-FACTORIAL HepG2 Assay for human Forkhead box A2 (FOXA2) (AID 2282942). As to conditions: HepG2 cis-reporter transcription factor activity, 24 h; actives raise or lower the signal. The method in brief: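 Multiplexed cis-element reporter assay in transiently transfected HepG2. Twenty-four hours post-dosing, RNA was reverse-transcribed, amplified, FAM-labelled, HpaI-digested and separated by CE. Activity gain or loss relative to DMSO.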

Assay [16] in a line: ATG_FoxO_CIS: Attagene CIS-FACTORIAL HepG2 Assay for human Forkhead box O (FoxO) (AID 2282943). As to conditions: HepG2 Attagene cis-reporter, FoxO element, mRNA; actives raise or lower the signal. The method in brief: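 Human hepatoma HepG2 cells carry transiently introduced reporter transcription units controlled by cis promoter elements. Chemical treatment lasted 24 h, and mRNA signal was compared with DMSO.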

The nature of assay [17]: ATG_GATA_CIS: Attagene CIS-FACTORIAL HepG2 Assay for human GATA Binding Protein (AID 2282944). The conditions noted are these: HepG2 GATA cis-element reporter, Attagene multiplex mRNA; actives raise or lower the signal. A digest of the protocol:
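Endogenous transcription factor activity was captured through cis-promoter-driven reporters in transfected HepG2 cells. After 24 h exposure, reporter transcripts were quantified by RT-PCR with fluorescent capillary electrophoresis, and responses fitted both directions against DMSO.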

Assay [18] in a line: ATG_AP_2_CIS: Attagene CIS-FACTORIAL HepG2 Assay for human Activator Protein 2 (AP-2) (AID 2282932). As to conditions: HepG2 AP-2 cis-reporter, Attagene transcription factor profiling; actives raise or lower the signal. The method in brief: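 HepG2, transient MRTU transfection, cis-regulated reporters; 24 h compound exposure; RNA isolated, RT-PCR, 6-FAM labelling, HpaI digest, CE fluorescence. DMSO = negative control/baseline, bidirectional fit.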

Assay [19] in a line: ATG_M_19_CIS: Attagene CIS-FACTORIAL HepG2 Assay for M19 Transcription Factor (Internal Marker) (AID 2282939). As to conditions: HepG2 Attagene CIS-FACTORIAL M19 internal marker reporter; actives raise or lower the signal. A digest of the protocol: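 Background-control endpoint from a multiplexed HepG2 reporter panel. Cells carrying cis-regulated reporter constructs are treated 24 h, then reporter transcripts are amplified, fluorescently labelled and sized by capillary electrophoresis. DMSO defines baseline.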

Assay [20] can be described thus: ATG_Ets_CIS: Attagene CIS-FACTORIAL HepG2 Assay for human Erythroblast Transformation Specific (ETS) (AID 2282941). The conditions noted are these: HepG2 ETS cis-reporter transcription, actives raise or lower the signal. The method in brief: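 HepG2 cells transfected with multiple cis-regulated reporter units measuring endogenous ETS-driven transcription, 24 h after dosing. Reporter mRNA quantified by RT-PCR with capillary electrophoresis; bidirectional fit relative to DMSO.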

“And” between values parts separate entries of the source, which are not always exact repeats. Equal values may be shown once. Some structures have more than one record in an assay (separate samples or runs), and their calls can disagree. The source made the active and inactive calls. Rule for the calls: active = hit-call score of the fitted dose curve at least 0.9, where 1 is the maximum; inactive = score below 0.9.

Usually AC50 stands for the concentration giving half of the maximal activity seen.

Sequence of CCAAT/enhancer-binding protein beta (Homo sapiens) (P17676 whole entry, looked up): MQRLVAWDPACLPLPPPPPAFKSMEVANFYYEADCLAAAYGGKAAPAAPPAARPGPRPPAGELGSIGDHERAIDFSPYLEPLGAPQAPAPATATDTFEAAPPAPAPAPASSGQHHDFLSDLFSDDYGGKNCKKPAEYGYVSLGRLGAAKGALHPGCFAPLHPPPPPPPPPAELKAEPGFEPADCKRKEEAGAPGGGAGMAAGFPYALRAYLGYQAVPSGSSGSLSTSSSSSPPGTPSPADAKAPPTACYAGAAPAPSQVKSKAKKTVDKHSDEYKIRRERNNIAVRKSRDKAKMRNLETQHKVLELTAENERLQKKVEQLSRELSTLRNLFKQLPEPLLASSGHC
Sequence of Retinoic acid receptor alpha (Homo sapiens) (P10276 whole entry, looked up): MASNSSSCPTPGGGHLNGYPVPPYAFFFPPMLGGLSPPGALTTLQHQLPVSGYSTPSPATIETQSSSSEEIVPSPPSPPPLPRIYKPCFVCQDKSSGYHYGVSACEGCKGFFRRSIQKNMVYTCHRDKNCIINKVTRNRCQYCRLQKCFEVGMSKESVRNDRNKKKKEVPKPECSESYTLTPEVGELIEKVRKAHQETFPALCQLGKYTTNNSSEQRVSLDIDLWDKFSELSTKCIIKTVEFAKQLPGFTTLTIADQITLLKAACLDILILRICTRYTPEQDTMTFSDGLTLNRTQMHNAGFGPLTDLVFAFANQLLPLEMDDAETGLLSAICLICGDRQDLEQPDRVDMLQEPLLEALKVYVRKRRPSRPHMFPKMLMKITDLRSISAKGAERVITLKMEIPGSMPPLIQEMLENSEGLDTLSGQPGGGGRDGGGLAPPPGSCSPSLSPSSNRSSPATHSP
Sequence of Transcription factor E2F1 (Homo sapiens) (Q01094 whole entry, looked up): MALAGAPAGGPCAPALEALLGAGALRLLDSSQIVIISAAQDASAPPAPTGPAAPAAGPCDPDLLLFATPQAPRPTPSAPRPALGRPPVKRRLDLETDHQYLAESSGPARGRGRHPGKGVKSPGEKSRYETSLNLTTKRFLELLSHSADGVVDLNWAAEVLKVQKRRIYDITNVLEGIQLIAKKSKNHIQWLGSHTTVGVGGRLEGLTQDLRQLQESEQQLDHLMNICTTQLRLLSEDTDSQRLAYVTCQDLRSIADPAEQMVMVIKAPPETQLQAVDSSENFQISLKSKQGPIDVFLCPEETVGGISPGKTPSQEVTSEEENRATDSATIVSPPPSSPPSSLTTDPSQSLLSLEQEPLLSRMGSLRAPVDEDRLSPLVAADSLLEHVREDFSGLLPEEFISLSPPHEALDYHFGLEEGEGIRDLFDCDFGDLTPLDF
Sequence of Hepatocyte nuclear factor 3-beta (Homo sapiens) (Q9Y261 whole entry, looked up): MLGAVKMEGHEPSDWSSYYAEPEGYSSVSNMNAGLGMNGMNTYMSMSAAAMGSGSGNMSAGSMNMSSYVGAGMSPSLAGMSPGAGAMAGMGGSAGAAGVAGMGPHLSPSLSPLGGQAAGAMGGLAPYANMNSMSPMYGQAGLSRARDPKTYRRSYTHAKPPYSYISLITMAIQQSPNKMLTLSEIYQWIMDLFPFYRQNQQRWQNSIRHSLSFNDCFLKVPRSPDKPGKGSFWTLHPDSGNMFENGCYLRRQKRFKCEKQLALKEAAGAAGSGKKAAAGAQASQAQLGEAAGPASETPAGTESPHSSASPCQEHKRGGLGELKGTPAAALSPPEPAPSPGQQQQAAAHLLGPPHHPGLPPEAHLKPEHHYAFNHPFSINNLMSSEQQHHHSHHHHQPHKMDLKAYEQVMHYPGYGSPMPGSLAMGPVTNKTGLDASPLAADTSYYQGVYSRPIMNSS
Sequence of Aryl hydrocarbon receptor (Homo sapiens) (P35869 whole entry, looked up): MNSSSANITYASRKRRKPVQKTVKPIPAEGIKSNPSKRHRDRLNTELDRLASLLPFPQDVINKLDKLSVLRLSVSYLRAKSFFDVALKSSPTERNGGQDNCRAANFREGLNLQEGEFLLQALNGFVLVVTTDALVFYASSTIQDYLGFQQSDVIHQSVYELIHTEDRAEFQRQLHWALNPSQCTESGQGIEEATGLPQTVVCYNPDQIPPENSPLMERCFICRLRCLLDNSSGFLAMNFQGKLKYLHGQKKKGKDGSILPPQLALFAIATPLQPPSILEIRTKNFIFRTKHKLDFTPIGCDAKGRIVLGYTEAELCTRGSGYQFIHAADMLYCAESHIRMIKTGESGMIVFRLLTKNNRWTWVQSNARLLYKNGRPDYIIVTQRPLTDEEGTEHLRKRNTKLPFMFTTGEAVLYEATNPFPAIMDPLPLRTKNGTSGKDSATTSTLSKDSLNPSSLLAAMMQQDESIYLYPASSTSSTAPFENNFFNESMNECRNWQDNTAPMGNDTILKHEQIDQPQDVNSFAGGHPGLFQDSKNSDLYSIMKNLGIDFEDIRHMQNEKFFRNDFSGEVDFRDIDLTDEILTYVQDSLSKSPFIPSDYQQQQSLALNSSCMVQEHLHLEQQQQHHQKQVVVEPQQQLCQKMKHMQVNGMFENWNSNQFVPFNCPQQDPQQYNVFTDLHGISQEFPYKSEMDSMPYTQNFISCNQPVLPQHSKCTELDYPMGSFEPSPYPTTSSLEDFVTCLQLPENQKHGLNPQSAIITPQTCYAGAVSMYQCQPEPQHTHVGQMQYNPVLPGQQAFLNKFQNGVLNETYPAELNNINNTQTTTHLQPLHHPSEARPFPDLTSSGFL

With `O=[N+]([O-])c1ccc(O)cc1`, the call in assay [1], in assay [2], in assay [3], in [4], in assay [5] and in [6] was inactive. Besides, the call in assay [7], in assay [8], in [9], in [10], in assay [11] and in [12] was inactive. Moreover, the call in assay [13], in assay [14], in assay [15], in [16] and in assay [17] was inactive.

`Cc1ccc(S(=O)(=O)O)c(C)c1`: the compound was called inactive in [2], in assay [3], in [4], in [5], in [6] and in assay [7]. Moreover, the call in assay [18], in assay [8], in assay [10], in assay [11], in [12] and in [13] was inactive. The outcome in assay [19], in [14], in assay [15], in [16] and in assay [17] was inactive.

For the compound `CN(C)C=O`, the compound was called inactive in assay [1], in assay [2], in [3], in [4], in assay [5] and in assay [6]. Moreover, the compound was classed as inactive in assay [7], in assay [8], in assay [9], in assay [10], in assay [11] and in assay [12]. Moreover, the outcome in assay [13], in [19], in [14], in [15], in assay [16] and in assay [17] was inactive.

As for `CCCCCCCCOC(=O)CCCCCCCCC(=O)OCCCCCCCC`, the compound was called inactive in [1], in [2], in assay [3], in assay [4], in [5] and in assay [6]. The outcome in assay [7], in assay [8], in [9], in assay [10], in assay [11] and in assay [12] was inactive. In addition, the call in [13], in assay [14], in assay [20], in assay [15], in assay [16] and in assay [17] was inactive.

As for `O=C1OC2(c3ccccc31)c1cc(Br)c(O)c(Br)c1Oc1c2cc(Br)c(O)c1Br`, the result in assay [2], in [3], in [4], in [5], in assay [6] and in [7] was inactive. Besides, the compound was classed as inactive in assay [18], in assay [8], in assay [9], in assay [10], in [11] and in [12]. The result in assay [13], in [14], in assay [15], in assay [16] and in assay [17] was inactive. The AC50 is 93 µM (active) in assay [4], 62.7 µM (active) in [11] and 62.3 µM (active) in assay [13].

For the compound `CCCCCCCCCCCCCC[N+](C)(C)C`, the result in [2], in assay [3], in assay [4], in [5], in assay [6] and in assay [9] was inactive. Further, the outcome in assay [10], in assay [11], in assay [12], in assay [13], in assay [14] and in [15] was inactive. Further, the compound was called inactive in assay [16] and in [17]. In addition, the AC50 was 15.2 µM (active) in [4]; 16.6 µM (active) in assay [5]; 6.78 µM (active) and 7.32 µM (active) in assay [7]; 13.1 µM (active) and 4.06 µM (active) in [8]; 11.1 µM (active) in assay [13].
